KCNQ2 block – inhibitors of rat KCNQ2 potassium channel; CHO-K1 KCNQ2, FluxOR thallium flux, 20 min; stronger effect = lower value; B-score at 10 µM; actives 1.1% (n = 310,000); AID 2156;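 active = fluorescence ratio B-score at most minus 3 library SDs, with starting brightness B-score within 2 library SDs, cut at about -5.5 in these data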
Target sequence (O88943 whole entry, looked up): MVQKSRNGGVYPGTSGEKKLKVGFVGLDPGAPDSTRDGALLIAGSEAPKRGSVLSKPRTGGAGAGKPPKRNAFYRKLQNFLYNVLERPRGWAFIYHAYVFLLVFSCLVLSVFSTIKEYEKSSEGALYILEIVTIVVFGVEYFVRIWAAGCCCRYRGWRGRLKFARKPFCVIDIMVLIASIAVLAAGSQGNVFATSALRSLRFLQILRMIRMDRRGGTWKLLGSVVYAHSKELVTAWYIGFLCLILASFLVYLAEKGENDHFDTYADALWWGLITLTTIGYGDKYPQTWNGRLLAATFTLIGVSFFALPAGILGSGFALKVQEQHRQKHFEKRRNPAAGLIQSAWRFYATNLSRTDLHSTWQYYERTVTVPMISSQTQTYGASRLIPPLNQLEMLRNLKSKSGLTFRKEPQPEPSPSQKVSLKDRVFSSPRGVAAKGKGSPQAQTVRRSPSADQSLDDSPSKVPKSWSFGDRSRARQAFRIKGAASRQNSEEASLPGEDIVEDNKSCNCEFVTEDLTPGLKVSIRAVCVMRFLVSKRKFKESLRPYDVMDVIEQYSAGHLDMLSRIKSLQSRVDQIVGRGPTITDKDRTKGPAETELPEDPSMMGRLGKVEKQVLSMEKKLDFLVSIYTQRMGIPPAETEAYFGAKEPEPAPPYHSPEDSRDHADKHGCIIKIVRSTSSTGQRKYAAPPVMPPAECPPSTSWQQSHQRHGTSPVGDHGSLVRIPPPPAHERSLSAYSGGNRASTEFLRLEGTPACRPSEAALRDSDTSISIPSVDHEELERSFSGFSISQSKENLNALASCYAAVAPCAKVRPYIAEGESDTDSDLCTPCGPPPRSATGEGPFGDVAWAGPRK
KCNQ2 enhance – potentiators of rat KCNQ2 potassium channel | CHO-K1 KCNQ2, FluxOR thallium flux fluorescence; stronger effect = higher value | actives 0.54% (n = 310,000) | O88943 | B-score at 10 µM | AID 2239;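 active = fluorescence ratio B-score at least 3 SD of library B-scores, with initial fluorescence B-score within 3 of them, cut at about 5.3 in these data; same plate scores as AID 2156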;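 note: B-score of peak minus minimum over baseline fluorescence ratio after K+ and Tl+ stimulus; positive B-score means potentiation of KCNQ2 with more thallium influx and brighter signal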
* hit, by the source's call. Compounds with a hit are over-represented: about 1.6% of the library has one in this group of screens.

CC1CCCN(C(C(=O)Nc2ccc3c(c2)OCO3)c2ccccc2)C1 (centres undefined) was read as KCNQ2 block -5.7* and KCNQ2 enhance -5.7.
`CC(C)=CCc1c(O)cc2c(c1O)C(=O)CC(c1ccccc1)O2` (centres undefined) gave KCNQ2 block inactive and KCNQ2 enhance 1.
`Cc1c(C(N)=O)c(-c2ccccc2)nn1-c1ccccc1` gave KCNQ2 block inactive and KCNQ2 enhance 0.5.
Screening CN1CCc2c(sc(NC(=O)C3CCCN3S(=O)(=O)c3ccc(Cl)s3)c2C(N)=O)C1 (centres undefined) returned KCNQ2 block inactive and KCNQ2 enhance 0.81.
`N#Cc1nnn(-c2ccc(Cl)cc2)c1N` gave KCNQ2 block inactive and KCNQ2 enhance 0.17.
CSCC[C@H](NS(=O)(=O)c1ccc(C(C)=O)cc1)c1nnc2ccccn12 was read as KCNQ2 block inactive and KCNQ2 enhance 0.02.
`CC(NC(=O)c1cccs1)c1ccc(Cl)cc1` (centres undefined) gave KCNQ2 block inactive.
Screening CC(=O)c1ccc(NC(=O)c2ccc(CSc3ccccc3)o2)cc1 returned KCNQ2 block inactive and KCNQ2 enhance 1.1.
`CC1CC(C)CN(C(=O)c2ccc3c(c2)N(Cc2ccccc2)CCS3)C1` (centres undefined) gave KCNQ2 block -6.2* and KCNQ2 enhance -6.2.
COc1ccccc1C(=O)N/C(=C\c1ccc(Br)cc1)C(=O)NCCO was read as KCNQ2 block inactive.
For CCCOc1ccc(-c2nc(N3CCN(C)CC3)c3ccccc3n2)cc1 the results were KCNQ2 block -6.7* and KCNQ2 enhance -6.7.
For CS(=O)(=O)c1ccc(-c2nnc(NC(=O)c3cccc(N4C(=O)CCC4=O)c3)o2)cc1 the results were KCNQ2 block inactive.
Cc1ccc(C2(C)NC(=O)N(CC(=O)N(Cc3ccccc3)C(C)(C)C)C2=O)cc1 (centres undefined) was read as KCNQ2 block inactive.
For CCC(=O)Nc1ccc(S(=O)(=O)N2CCN(c3ccc(F)cc3)CC2)cc1 the results were KCNQ2 block inactive.
Cc1cc(C)cc(N(CC(=O)N2CCN(c3ccccc3)CC2)S(=O)(=O)c2c(C)noc2C)c1 was read as KCNQ2 block -6.5* and KCNQ2 enhance -6.5.
CCCCCCCC(=O)N/N=C/c1ccc([N+](=O)[O-])o1 was read as KCNQ2 block inactive and KCNQ2 enhance 8.2*.
Cc1ccc(S(=O)(=O)NCC(=O)N(CC(=O)NCc2ccco2)Cc2ccc(F)cc2)cc1 was read as KCNQ2 block inactive.
CCOC(=O)C1CCN(c2c(C(=O)c3ccccc3)cnc3ccc(CC)cc23)CC1 was read as KCNQ2 block -7.2* and KCNQ2 enhance -7.2.
For COc1ccc(CCNC(=O)C2CCCN2C(=O)Nc2ccc(Cl)cc2)cc1OC (centres undefined) the results were KCNQ2 block inactive and KCNQ2 enhance 1.5.
`CCC(=O)Nc1ccc(NC(=O)C23CC4CC(CC(C4)C2)C3)cn1` gave KCNQ2 block inactive.
For O=C(CSc1nc(-c2ccco2)cc(C(F)(F)F)n1)N1CCN(c2ccc(Cl)cc2)CC1 the results were KCNQ2 block inactive and KCNQ2 enhance 3.
Cc1ccc(C)c(S(=O)(=O)N2CCCOC2CNC(=O)C(=O)NCc2ccc3c(c2)OCO3)c1 (centres undefined) was read as KCNQ2 block inactive.
Screening COc1ccc2c(CC(=O)NCc3ccc4c(c3)OCO4)coc2c1 returned KCNQ2 block inactive and KCNQ2 enhance 0.51.
Screening O=S(=O)(NCc1ccccc1)c1ccc(Br)s1 returned KCNQ2 block inactive.
Screening O=C1/C(=C\c2ccc3ccccc3c2)CCCc2ccccc21 returned KCNQ2 block -6.5* and KCNQ2 enhance -6.5.
`CC(C)=CCc1cc(-c2oc3cc(O)cc(O)c3c(=O)c2O)ccc1O` gave KCNQ2 block inactive and KCNQ2 enhance 2.4.
For CC(C)=CCN1CCN(Cc2c(C)nn(C)c2Cl)CC1CCO (centres undefined) the results were KCNQ2 block inactive and KCNQ2 enhance 0.39.
Screening CCN1CCN(c2c(/C=C3\SC(=S)N(Cc4ccco4)C3=O)c(C)c(C#N)c(=O)n2C)CC1 returned KCNQ2 block -7.7* and KCNQ2 enhance -7.7.
For CC1(C)Cc2nc(-c3ccccc3)nc(SCC(=O)N3CCOCC3)c2CO1 the results were KCNQ2 block inactive.
CSc1ccccc1C(=O)N(C)Cc1ccccc1 was read as KCNQ2 block inactive.
O=C(CN(Cc1ccco1)C(=O)c1cccc(Cl)c1)Nc1c(Cl)cc(Cl)cc1Cl was read as KCNQ2 block -5.7* and KCNQ2 enhance -5.7.
`CCOC(=O)c1cc2c(=O)n3ccccc3nc2n(Cc2ccco2)c1=NC(=O)c1cccnc1` gave KCNQ2 block -7.1* and KCNQ2 enhance -7.1.
Cc1ccc(C(=O)NC2CCN(CC(=O)NC3CCC(C)CC3)CC2)cc1 (centres undefined) was read as KCNQ2 block inactive and KCNQ2 enhance 0.14.
For CCc1nnc(NC(=O)CC23CC4CC(CC(Br)(C4)C2)C3)s1 the results were KCNQ2 block inactive.
COc1ccccc1N1CCN(Cc2ccc(OC)c(OC)c2OC)CC1 was read as KCNQ2 block inactive.
COc1ccc(C2SCC(=O)N2Cc2ccccc2)cc1 (centres undefined) was read as KCNQ2 block inactive.
For COc1ccc(Cl)cc1NC(=O)NN1CCN(C)CC1 the results were KCNQ2 block inactive and KCNQ2 enhance 0.88.
Screening O=C(NC(=S)Nc1nc2ccccc2s1)c1ccco1 returned KCNQ2 block inactive and KCNQ2 enhance 8.1*.
For CCOC(=O)N(NC(=O)C(O)(c1ccccc1)c1ccccc1)c1ccccc1 the results were KCNQ2 block -6.1* and KCNQ2 enhance -6.1.
Screening Cc1ccc(-c2cn(S(=O)(=O)c3cccc4nsnc34)nc2N)cc1 returned KCNQ2 block inactive and KCNQ2 enhance 2.7.
`Cc1c(C(=O)Nc2c(N)nc(SCC(=O)NCC3CCCO3)[nH]c2=O)cccc1[N+](=O)[O-]` (centres undefined) gave KCNQ2 block inactive and KCNQ2 enhance 0.16.
Screening OC(c1ccccc1)(C1CCCCC1)C(CN1CCOCC1)c1ccccc1 (centres undefined) returned KCNQ2 block -5.7* and KCNQ2 enhance -5.7.
`CC(C)(C)C(=O)Nc1cc(NC(=O)C(C)(C)C)cc(C(=O)NNC(=O)c2ccncc2)c1` gave KCNQ2 block inactive.
For Cc1noc(C)c1COc1ccccc1C(=O)NCCc1ccc(S(N)(=O)=O)cc1 the results were KCNQ2 block inactive and KCNQ2 enhance 0.9.
For CCCCN1C(=O)/C(=C2\SC(N3CCCCC3)=NC2=O)c2ccccc21 the results were KCNQ2 block inactive and KCNQ2 enhance 0.48.
`CCN=C(NCC)SC1CC(=O)N(c2cccc(OCC)c2)C1=O` (centres undefined) gave KCNQ2 block -6.2* and KCNQ2 enhance -6.2.
COc1ccc(C2NC(=O)NC(c3ccccc3)=C2c2nc3ccccc3s2)cc1 (centres undefined) was read as KCNQ2 block inactive and KCNQ2 enhance 2.
Cc1ccc(S(=O)(=O)Nc2cccc3ncccc23)s1 was read as KCNQ2 block inactive and KCNQ2 enhance 6*.
For O=c1[nH]c(COc2ccccc2)nc2ccccc12 the results were KCNQ2 block inactive.
Screening CC(c1ccco1)N(C(=O)COc1ccc(Cl)cc1Cl)c1ccccn1 (centres undefined) returned KCNQ2 block -11* and KCNQ2 enhance -11.
